FEN1 inh – blocks human flap endonuclease 1; P39748; Recombinant FEN1 flap cleavage, fluorescence, 15 min; Potency, µM (titrated, usually from 114 µM), without a hit: at the top dose activity change, negative = inhibition, most hits filed as inhibitors; 390,000 compounds, 0.35% hits; AID 588795; note: nearly all actives have a fitted effect of over 65% in size
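In this screen, 50 nM flap DNA substrate was added to 10 nM FEN1 pretreated with compound for 15 min at room temperature; cleavage was followed with reads at 0 and 15 min, and Hill fitting gave concentration–response parameters.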
RECQ1 inh-1 – inhibitors of human RECQ1 DNA helicase; RECQ1 DNA unwinding, red fluorescence kinetic read; Potency, µM (series often up to 57.3 µM), for the others: at the highest dose activity, negative = inhibition, most hits filed as inhibitors; 240,000 compounds, 0.54% hits; AID 2549;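 note: plate controls were vehicle for no effect and no enzyme for full effect; nearly all actives have a fitted effect of over 30% in size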
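50 nM RECQ1T1 preincubated 15 min with compound in Tris pH 8.0 buffer with MgCl2, DTT, Tween-20 and 2.5 ug/ml poly(dI-dC); started with 200 nM TAMRA/BHQ-2 forked duplex and 2 mM ATP. Unwinding read as fluorescence (525/598 nm), two reads 2 h apart.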
L3MBTL1 inh – blocks human L3MBTL1; Q9Y468; AlphaScreen L3MBTL1–H3K9me1 peptide binding; Potency, µM (series often up to 57.1 µM), inactives show top-dose activity, negative = inhibition, usual class: inhibitors; 230,000 compounds, 0.66% hits; note: nearly all actives have a fitted effect of over 60% in size
Target sequence (Q9Y468 whole entry, looked up): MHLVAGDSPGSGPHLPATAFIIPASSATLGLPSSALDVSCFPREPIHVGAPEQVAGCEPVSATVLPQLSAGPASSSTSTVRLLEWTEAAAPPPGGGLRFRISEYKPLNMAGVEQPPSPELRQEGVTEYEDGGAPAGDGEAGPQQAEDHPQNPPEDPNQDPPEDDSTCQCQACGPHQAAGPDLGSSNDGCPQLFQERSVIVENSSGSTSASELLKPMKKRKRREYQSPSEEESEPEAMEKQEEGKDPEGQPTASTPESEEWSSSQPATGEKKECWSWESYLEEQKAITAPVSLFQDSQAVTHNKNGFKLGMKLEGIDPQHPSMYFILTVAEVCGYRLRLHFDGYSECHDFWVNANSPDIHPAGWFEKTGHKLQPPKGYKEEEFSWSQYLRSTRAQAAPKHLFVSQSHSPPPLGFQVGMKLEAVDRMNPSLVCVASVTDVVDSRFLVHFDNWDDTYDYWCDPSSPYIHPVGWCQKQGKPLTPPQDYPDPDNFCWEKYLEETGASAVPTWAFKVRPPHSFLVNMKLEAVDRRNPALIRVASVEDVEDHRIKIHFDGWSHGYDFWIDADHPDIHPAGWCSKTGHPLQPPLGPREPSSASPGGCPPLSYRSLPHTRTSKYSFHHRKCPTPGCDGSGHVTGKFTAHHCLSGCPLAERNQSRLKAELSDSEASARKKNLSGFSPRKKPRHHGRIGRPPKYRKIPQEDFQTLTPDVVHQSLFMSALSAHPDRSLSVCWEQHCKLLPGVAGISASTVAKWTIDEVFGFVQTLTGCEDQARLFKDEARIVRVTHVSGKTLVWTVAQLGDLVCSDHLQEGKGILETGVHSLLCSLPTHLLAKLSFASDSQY
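L3MBTL1 50 nM + b-AHA-H3(1-15)K9me1 75 nM, 30 min RT; compound added, 30 min RT; streptavidin donor/Ni-chelate acceptor beads 10 ug/mL each final, 30 min RT dark; AlphaScreen read.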
WRN inhibitor – blocks human WRN helicase; Q14191; WRN helicase unwinding, fluorescent forked duplex, kinetic; Potency, µM (top dose mostly 114 µM), inactives show at the highest dose activity change, negative = inhibition, hits mostly inhibitors; 360,000 compounds, 0.46% hits; note: nearly all actives have a fitted effect of over 55% in size
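Kinetic red-fluorescence monitoring (525/598 nm) tracks WRN helicase activity after 100 nM fluorophore-quencher forked duplex and 2 mM ATP are added to 20 nM enzyme pretreated 15 min at room temperature with compound.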
BLM helicase inh – blocks DNA unwinding by human BLM helicase. AID 2528. Potency, µM (series often up to 56.1 µM), for the others: top-dose activity change, negative = inhibition, most hits filed as inhibitors. 350,000 compounds, 0.2% hits. recombinant BLM DNA unwinding, fluorescence dequenching;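 note: plate controls were vehicle for no effect and no enzyme for full effect; nearly all actives have a fitted effect of over 35% in size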
RECQ1 conf – confirmation of human RECQ1 helicase inhibitors. shares compounds with RECQ1 inh-1. RECQ1 helicase DNA unwinding, fluorescence. 610 compounds, 28% hits. Potency, µM (doses to about 229 µM), for the others: at the top dose activity change, negative = inhibition, hits mostly inhibitors; note: nearly all actives have a fitted effect of over 45% in size
RECQ1 ADP FP – counter-screen for RECQ1 inhibitors: ADP displacement | shares compounds with RECQ1 inh-1 | ADP fluorescence polarization displacement counterscreen | Potency, µM (series often up to 228 µM), inactives show top-dose activity change, negative = inhibition, usual class: inhibitors | 530 compounds, 27% hits; note: nearly all actives have a fitted effect of over 45% in size
RECQ1 inh-2 – confirmation of human RECQ1 helicase inhibitors; 1,100 compounds, 15% hits; recombinant RECQ1 DNA unwinding, red fluorescence; shares compounds with RECQ1 inh-1; Potency, µM (doses to about 119 µM), for the others: top-dose activity, negative = inhibition, actives largely listed as inhibitors; note: nearly all actives have a fitted effect of over 50% in size
* hit, by the source's call; i = inactive; ? = inconclusive; nt = no result given; [ ] = another dose, or the depositor's remark. Shown are actives, neighbours in structure and some others; about 0.99% of the full set was active somewhere. Calls come from the whole dose curve; as a rule, active = well fitted curve in the direction sought with a large enough effect; inconclusive = small, poorly fitted or top-dose-only effect, or another doubt; inactive = no such curve, though single readings can be large; an effect the other way counts as inactive or inconclusive. Unless noted, % is set by controls: 0 for no effect and ±100 for the full control effect; potency is the fitted concentration of half-maximal effect.

SMILES	FEN1 inh	RECQ1 inh-1	L3MBTL1 inh	WRN inhibitor	BLM helicase inh	RECQ1 inh-2	others
COC(=O)[C@@H]1C[C@@H]2CC[C@@H](O)C[C@@H]2N1Cc1ccc(C(F)(F)F)cc1	-9.8%	i	nt	-6.1%	-5.7%	nt
Cc1ccccc1OCCCCc1c(C)n[nH]c1C	-18.4%	?	-5.6%	-7.3%	-2.6%	-13.9%
CCOC(=O)c1ccc(NC(=O)c2c(Cl)cc(C)nc2C)cc1	13.6%	nt	3.5%	1.7%	-2.7%	nt
COc1ccc(CCN2CC(C(=O)NC3CCCCC3)CC2=O)cc1OC (centres undefined)	7.5%	39.8µM*	nt	7.4%	-19.8%	?
COc1ccc(/C=N/NC(=O)c2cc(O)c(O)c(O)c2)cc1Cn1cc([N+](=O)[O-])cn1	?	1.78µM*	nt	8.91µM*	?	nt	RECQ1 conf=?;RECQ1 ADP FP=-9.9%[91.9 µM]
FC(F)(F)c1cc(C(F)(F)F)c2ccc(N3CCN(c4ncccn4)CC3)nc2n1	10.6%	-7.7%	-3.7%	8.3%	0.3%	nt
COC(=O)c1c(NC(=O)/C=C/C(=O)O)sc(C)c1-c1ccc(C(C)C)cc1	-0.7%	?	-14.1%	9.5%	-5.1%	-44.6%
CCOc1ccc(C(=O)Nc2cccc(-c3cc4ccccc4oc3=O)c2)cc1[N+](=O)[O-]	1.6%	25.1µM*	6.5%	8.1%[57.1 µM]	-10.1%	?
Cc1cc(-c2csc(NC(=O)C3=COCCO3)n2)c(C)n1C	11.8%	nt	-14.9%	7.6%[11.6 µM]	nt	nt
C#Cc1ccc([C@@H]2C=C(C(=O)OCC=C)O[C@H](OCC)[C@H]2CCCO)cc1	5.2%	-14.5%	49.8%	-1.5%	3.6%	nt
CCn1c(NN)nc2sc3c(c2c1=O)CCC3	-10.3%	?	nt	-13.6%	-15.9%	-11.1%
c1ccc(Nc2cccc3c(Nc4ccccc4)cccc23)cc1	-8.2%	?	nt	-6.3%	-19.7%	-14.8%
Cc1ccc(NC(=O)c2ccccc2NS(=O)(=O)c2ccc(Cl)s2)cc1	7.7%	39.8µM*	8.6%	-16.6%[57.1 µM]	-5.8%	-17.9%
CCCCN1C=CC(=C2C(=O)c3ccccc3C2=O)C=C1	1.3%	?	nt	-3.8%	-0.6%	-11.5%
CC(C)Cc1nnc(NC(=O)Cc2cccs2)s1	14.1%	?	?	?	-25.5%	56.2µM*
CCCCC(=O)N/N=C/c1ccc(-c2ccc([N+](=O)[O-])cc2)o1	0.0%	-5.9%	-9.2%	-2.2%	-3.0%	nt
Cc1cc(SCC(=O)c2ccc(O)c(O)c2)nc2ccccc12	-18.2%	25.1µM*	-18.0%	?	-18.9%	10µM*
COc1ccccc1-c1nn2c(-c3ccco3)nnc2s1	-30.2%	-16.8%	?	-16.5%	-8.4%	nt
N#CC1=C(N)Oc2ccc3ccc(O)cc3c2C1c1ccsc1 (centres undefined)	-21.8%	?	-9.5%	?	-2.9%	50.1µM*
O=C(O)CCC(=O)N1CCc2cc(S(=O)(=O)N3CC=C(c4ccccc4)CC3)ccc21	-2.3%	-16.9%	nt	-0.7%	-6.5%	nt	RECQ1 conf=-2.6%;RECQ1 ADP FP=?
COc1ccc(NC(=O)CSc2ncnc3sc(C)cc23)cc1	-1.8%	nt	nt	-7.1%	-3.8%	nt
CS(=O)(=O)c1ccc2nc(NC(=O)c3ccc(NS(=O)(=O)c4ccc(F)c(F)c4)cc3)sc2c1	-2.8%	31.6µM*	nt	-8.5%	-12.2%	-21.3%
C(=C\c1ccco1)/C1=NN(c2ccccc2)C(c2ccco2)C1 (centres undefined)	-9.7%	-16.5%	21.3%	?	-28.7%	nt
CCCCN(c1ccccc1)S(=O)(=O)c1ccc2c(c1)CCN2C(=O)CCC(=O)O	-1.9%	-10.4%	7.8%	-8.6%	-4.0%	nt	RECQ1 conf=0.1%;RECQ1 ADP FP=?
COn1c(=O)c(=O)n(O)c2ccccc21	-18.1%	-12.5%	14.3%	-4.9%	0.0%	nt
SMILES	FEN1 inh	RECQ1 inh-1	L3MBTL1 inh	WRN inhibitor	BLM helicase inh	RECQ1 inh-2	others
O=C1CCCc2c1oc1c2CCCC1	-14.6%	nt	nt	-6.6%	nt	nt
c1coc(-c2nnc3sc(Cc4cccs4)nn23)c1	56.2µM*	?	nt	44.7µM*	-26.9%	?
CC(C)(C)S(=O)N1Cc2ccc(CO)cc2[C@@H]1CCO (some centres undefined)	30.0%	nt	nt	-0.4%	nt	nt
CN(C)c1ccc(NC(=O)Cn2c(SCc3ccccc3F)nc3cccnc32)cc1	1.3%	nt	nt	nt	0.4%	nt
Cc1csc(NC(=O)CSc2nnc(-c3ccc(S(=O)(=O)N4CCCC4)cc3)o2)n1	-10.0%	-0.8%	11.6%	-9.3%	0.8%	nt	RECQ1 conf=8.0%;RECQ1 ADP FP=11.4%
CC1(C)Cc2c(sc3c2c(=N)n(Cc2ccco2)c(=O)n3Cc2ccccc2)CO1	-13.7%	-4.9%	nt	1.8%	-12.0%	nt
COC(=O)N1c2ccccc2CCc2ccccc21	3.9%	nt	nt	11.6%	-0.2%	nt
O=C1C(=O)C(c2ccc(O)cc2O)Oc2cc(O)cc(O)c21 (centres undefined)	20µM*	nt	nt	nt	nt	nt	RECQ1 conf=?
CCCCNC(=O)c1cc2c(-c3ccc(Cl)cc3)nn(C)c2s1	-3.3%	-10.9%	nt	0.5%	-1.8%	nt
CCOc1cc(N2CCOCC2)c(OCC)cc1NC(=O)C(C)C	1.5%	i	nt	-3.7%	-2.1%	nt
O=C(Cn1ncc(Cl)c(Cl)c1=O)N1CCN(Cc2ccccc2)CC1	20.1%	31.6µM*	-27.1%	-10.4%	-18.3%	-14.2%
CN(C)CC1CCn2c(c(C3=C(c4cn(C)c5ccccc45)C(=O)NC3=O)c3ccccc32)C1 (centres undefined)	nt	?	nt	nt	-5.2%	79.4µM*
O=C(COC(=O)c1ccc([N+](=O)[O-])o1)Nc1ccc(F)cc1	?	nt	-2.0%	1.1%	nt	nt
CCOc1cc(N2CCOCC2)c(OCC)cc1NC(C)C(=O)N1CCN(CC)CC1 (centres undefined)	-31.7%	?	17.8µM*	?	-10.3%	-7.2%
COc1ccc(NC(=O)COC(=O)Cc2ccc(-c3ccccc3)cc2)c(OC)c1	-14.7%	i	4.4%	-9.2%	-5.5%	nt
COc1cc(N(C)C)cc(CN(C)CCc2ccc([N+](=O)[O-])cc2)c1O	nt	10µM*	nt	nt	14.1µM*	50.1µM*	RECQ1 conf=100µM*;RECQ1 ADP FP=?
CC(=O)Nc1ccc(S(=O)(=O)NCc2ccc3c(c2)cc(C)n3C)cc1	?	31.6µM*	nt	?	-23.8%	50.1µM*
